Only some compounds are listed: those with a hit (about 1.4% of all), similar ones and a draw of the others.
Vaccinia Venus: qHTS for Stage-Specific Inhibitors of Vaccinia Orthopoxvirus: Venus Reporter Primary qHTS; hit rate 0.46% among 330,000; Potency, µM (highest dose often 36.5 µM), inactives show at the highest dose activity change, negative = inhibition, most hits filed as inhibitors; Vaccinia virus Venus reporter expression, fluorescence; calls by dose curve; tested in A549 cells; also: % is scaled to controls: 0 for no effect and ±100 for the full control effect; nearly all actives have a fitted effect of over 30% in size
AMA1 RON2 block: qHTS for Inhibitors of AMA1-RON; Towards Development of Antimalarial Drug Lead: Primary Screen | Plasmodium falciparum AMA1 (3D7) - RON2 peptide interaction | AlphaScreen AMA1-biotinylated RON2 peptide binding | Potency, µM (highest dose often 58.2 µM), inactives show at the top dose activity change, negative = inhibition, usual class: inhibitors | hit rate 0.2% among 360,000 | AID 720542, 2013;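 also: 0% = vehicle wells and -100% = peptide control; nearly all actives have a fitted effect of over 45% in size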
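AMA1 (3D7) with his tag at 25 nM final met compounds first, then biotinylated RON2 peptide at 25 nM; detection used donor plus acceptor beads, 10 µg/mL apiece, read by AlphaScreen after 30 min at room temperature.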
AmpC no deterg: qHTS Inhibitors of AmpC Beta-Lactamase (assay without detergent); P00811; hit rate 0.52% among 330,000; Potency, µM (doses to about 57.1 µM), for inactives: top-dose activity change, negative = inhibition, usual class: inhibitors; AmpC nitrocefin hydrolysis, absorbance 480 nm, 0.0001% Triton;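 also: plate controls were no compound for no effect and no enzyme for full effect; nearly all actives have a fitted effect of over 20% in size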
Target sequence (P00811 whole entry, looked up): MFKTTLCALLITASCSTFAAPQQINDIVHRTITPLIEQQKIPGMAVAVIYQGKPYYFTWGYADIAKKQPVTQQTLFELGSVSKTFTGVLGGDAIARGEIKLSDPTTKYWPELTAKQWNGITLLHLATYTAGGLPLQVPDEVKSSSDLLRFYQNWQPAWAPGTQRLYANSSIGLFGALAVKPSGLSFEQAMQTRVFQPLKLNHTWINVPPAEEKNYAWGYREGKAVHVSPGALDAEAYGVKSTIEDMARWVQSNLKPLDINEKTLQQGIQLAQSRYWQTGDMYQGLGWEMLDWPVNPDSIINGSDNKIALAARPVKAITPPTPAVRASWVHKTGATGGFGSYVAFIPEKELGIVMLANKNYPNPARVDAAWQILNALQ
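20 mM phosphate pH 7.0 + 0.01% (detergent screen) or 0.0001% Triton X-100; 5.3 nM AmpC reagent; cpd preinc 15 min RT; nitrocefin (800 uM stock) to start; A480 q20 s × 4 min; Activity was normalised to no-enzyme and no-compound control wells.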
AmpC detergent: qHTS Inhibitors of AmpC Beta-Lactamase (assay with detergent). hit rate 0.041% among 370,000. P00811. Potency, µM (doses to about 114 µM), inactives show at the top dose activity change, negative = inhibition, usual class: inhibitors. AID 485294, 2010. AmpC hydrolysis of nitrocefin, absorbance 480 nm, 0.01% Triton;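 also: 0% = no-compound wells and -100% = no-enzyme wells; nearly all actives have a fitted effect of over 25% in size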
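20 mM phosphate pH 7.0 + 0.01% (detergent screen) or 0.0001% Triton X-100; 5.3 nM AmpC reagent; cpd preinc 15 min RT; nitrocefin (800 uM stock) to start; A480 q20 s × 4 min; Activity was normalised to no-enzyme and no-compound control wells.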
Vaccinia mCherry: qHTS for Stage-Specific Inhibitors of Vaccinia Orthopoxvirus: mCherry Reporter Primary qHTS | Vaccinia virus mCherry reporter infection, fluorescence | Potency, µM (series often up to 36.5 µM), for inactives: at the top dose activity change, negative = inhibition, usual class: inhibitors | hit rate 0.63% among 310,000; calls by dose curve; tested in A549 cells; also: % is scaled to controls: 0 for no effect and ±100 for the full control effect; nearly all actives have a fitted effect of over 35% in size
SARS PLP yeast: qHTS of Yeast-based Assay for SARS-CoV PLP; Potency, µM (highest dose often 32.9 µM), for inactives: top-dose activity, positive = growth rescue, usual class: activators; hit rate 0.19% among 330,000; AID 485353, 2010; S. cerevisiae expressing SARS-CoV PLpro, growth rescue; calls by dose curve; also: 0% is about no effect; nearly all actives have a fitted effect of over 55% in size
* = called active by the depositor; i = inactive; ? = inconclusive; . = not tested or not shown; ! = not active in a repeat; [ ] = another dose, or the depositor's remark. Unless noted, calls follow the shape of the dose curve; as a rule, active = well fitted curve in the direction sought with a large enough effect; inconclusive = small, poorly fitted or top-dose-only effect, or another doubt; inactive = no such curve, though single readings can be large; an effect the other way counts as inactive or inconclusive. Potency is read from the fitted curve at half-maximal effect.

SMILES	Vaccinia Venus	AMA1 RON2 block	AmpC no deterg	AmpC detergent	Vaccinia mCherry	SARS PLP yeast
Cc1cn2c(-c3ccc(Cl)cc3)nnc2s1	-12%	-2%	20µM*	-12%	-8%	-12%
COC(=O)C1=C(C)N(Cc2ccccc2)C(=NCc2ccccc2)N[C@H]1c1cccc(C(F)(F)F)c1	14µM*	-4%	112%	.	?	-14%
CCOC(=O)CN1CC23C=CC(O2)C(C(=O)Nc2ccc(OCC)cc2)C3C1=O (stereo not drawn)	-6%	-2%	7.9µM*	?	i	-2%
CCCCC(=O)NC(=S)NNC(=O)c1ccc(OC)cc1	-19%	109%	-51%	35µM*	?	0%
c1ccc2nccnc2c1	3.5µM*	.	.	.	11µM*	.
CCN1CCN(Cc2c(O)ccc3oc(C)c(C(=O)Nc4cccc(C(F)(F)F)c4)c23)CC1	-11%	.	.	9%	-15%	.
COc1ccc(N=C(N)SCc2ccccn2)cc1	11µM*	8%	-47%	-6%	11µM*	-7%
COc1ccc(C2=CC(=O)C[C@H](c3ccc(OC)cc3)C2)cc1	-7%	1%	-9%	6%	-6%	-15%
Cc1cccc(C)c1-n1c(C)cc(/C=N/NC(N)=S)c1C	?	3%	-21%	-10%	-17%	10µM*
COc1cc(NC(=O)N2CCN(c3cc(-c4noc(C)n4)ccc3C)CC2)cc(OC)c1OC	-17%	.	.	2%	-14%	.
CCN(CC)S(=O)(=O)c1ccc(N/N=C/c2cc(OC)ccc2O)nc1	?	50%	-30%	-7%	2µM*	0%
CC1=C(C(=O)OCc2ccc(C)cc2)C(c2ccccc2F)CC(=O)N1 (stereo not drawn)	-14%	.	.	3%	-8%	.
N=c1c2c(-c3ccccc3)c(-c3ccccc3)n(Cc3ccco3)c2ncn1Cc1ccco1	11µM*	-22%	110%	?	.	-6%
COC(=O)C1CCN(Cc2ccc3c(c2)CN(C(=O)c2ccc4nc(C)c(C)nc4c2)CCO3)CC1	-2%	.	.	.	-12%	.
COc1ccc(NS(=O)(=O)c2cccc(C(=O)NNC(=O)c3cccn3C)c2)cc1	.	-3%	-18%	?	.	1%
CC1CC(C)CN(C(=O)COC(=O)CN2C(=O)c3ccccc3C2=O)C1 (stereo not drawn)	9%	-5%	-3%	.	-15%	-14%
CCN(CC)CCNC(=O)c1cnn(-c2nccc(-c3cc4ccccc4o3)n2)c1C	-4%	.	.	.	-14%	.
Cc1ccc(F)cc1S(=O)(=O)NCc1nc(N2CCCC2)c2cccc(C)c2n1	-15%	.	.	.	i	.
CCc1ccc(-c2nc(CN3CCC(C(=O)NCCN(CC)c4ccccc4)CC3)c(C)o2)cc1	-16%	-4%	170%	3%	-20%	-12%
CC1Cc2nc(SCC(=O)Nc3ccc4c(c3)OCO4)n(CCc3ccccc3)c(=O)c2S1 (stereo not drawn)	-18%	-8%	?	?	1%	24%
O=c1c2ccccc2nc(/C=C/c2ccc([N+](=O)[O-])o2)n1-c1ccc(O)cc1	-25%	-3%	-28%	-2%	3.5µM*	0%
O=C(CSc1nc2ccccc2n1-c1ccccc1)Nc1ncc(Cl)cc1Cl	20%	-18%	-5%	4%	6.3µM*	-11%
CC(OC(=O)c1c2c(nc3ccccc13)/C(=C\c1ccc3c(c1)OCO3)CCC2)C(=O)Nc1ccc(S(N)(=O)=O)cc1 (stereo not drawn)	134%	-6%	-34%	?	-17%	20%
CN(C)c1ccc(/C=C/c2ccnc3c(Cl)ccc(Cl)c23)cc1	31%	.	.	.	?	.
CC(C)C[C@@H]1NC(=O)[C@H](CCCN)NC(=O)[C@H](C(C)C)NC(=O)[C@@H]2CCCN2C(=O)[C@@H](Cc2ccccc2)NC(=O)[C@H](CC(C)C)NC(=O)[C@H](CCCN)NC(=O)[C@H](C(C)C)NC(=O)[C@@H]2CCCN2C(=O)[C@@H](Cc2ccccc2)NC1=O	?	.	.	.	4.5µM*	.
SMILES	Vaccinia Venus	AMA1 RON2 block	AmpC no deterg	AmpC detergent	Vaccinia mCherry	SARS PLP yeast
CC(CCC(C)[n+]1cccc(Br)c1)[n+]1cccc(Br)c1 (stereo not drawn)	3%	.	.	.	i	.
C[C@@H]1[C@H](c2ccccc2)OCCS(=O)(=O)N1Cc1cccc(C(F)(F)F)c1	-11%	.	.	.	-15%	.
CCCCCCn1c(=O)n2n(c1=O)[C@@H]1CN(S(=O)(=O)c3ccc(C)cc3)C[C@]1(O)[C@@H](OC(=O)NC1CC1)C2	-24%	4%	.	.	?	.
Cc1ccc(NNC(=O)C(O)(c2cccc(C(F)(F)F)c2)c2cccc(C(F)(F)F)c2)cc1	?	3%[11.6 µM]	-47%	-11%	?	-66%
Cc1[nH]c2ccccc2c1CC#N	-14%	-1%	-17%	-9%	-1%	1%
COc1cc(NS(=O)(=O)c2cc(Br)cc3c2N(C(=O)C2CC2)CC3)cc(OC)c1	?	.	.	0%	18µM*	.
COc1cc2c(NC3CCN(C)CC3)nc(N3CCCN(C)CC3)nc2cc1OCCOCCN(C)C	-20%	.	.	.	-23%	.
Cc1ccc(C(=O)NCCc2csc(C)n2)cc1	-2%	9%	-5%	?	-2%	1%
O=C(NNc1ccccc1C(F)(F)F)c1sccc1Cl	-12%	.	.	.	-20%	.
CN1CCN(CCCN2c3ccccc3Sc3ccc(Cl)cc32)CC1	11µM*	16µM*!	225%	-6%	11µM*!	-30%
O=C(CCS(=O)(=O)c1ccc(F)cc1)Nc1nnc(-c2ccc(F)cc2)o1	?	83%	-12%	-18%	10µM*	0%
S=C(NCc1ccco1)Nc1ccc(Br)cn1	.	30%	-3%	-4%	.	-6%
COc1ccc([C@H]2C[C@H](O)[C@@H](n3cc(-c4ccc(F)cc4)nn3)CN2Cc2cccs2)cc1	10µM*	2%	.	.	10µM*	.
COc1cc(C2C3=C(COC3=O)Oc3cc4c(cc32)OCO4)cc(OC)c1O (stereo not drawn)	?	4%	.	.	32µM*	.
C=CCc1cc(OC)ccc1OCCN1CC(C)OC(C)C1 (stereo not drawn)	.	13µM*	21%	-10%	.	-3%
O=C(NCCN1CCOCC1)c1cnn(-c2nccc(-c3ccccc3C(F)(F)F)n2)c1C1CC1	-8%	.	.	.	-8%	.
O=C(NCCc1nnc2n1CCN(Cc1ccccn1)CC2)c1ccc(F)cc1	-6%	.	.	.	-8%	.
CN(C)c1ccc(/C=C/c2ccnc3c([N+](=O)[O-])cccc23)cc1	-13%	.	.	.	-25%	.
O=C(O)c1ccc(N=NNc2cccc([N+](=O)[O-])c2)cc1	2%	-29%	-26%	0%	?	16%
